Results taken from PubChem BioAssay AID743445 (Broad Institute, 2014).
Among all 310,000 compounds or so, about 1,700 (0.55%) were called active. This is one part of a sample in which actives are shown more often than they occur. Cut-off read from the data, not from the text of the source: active = inhibition above about 50%; inactive = the rest.

molecular target: Histone-lysine N-methyltransferase NSD2 (Homo sapiens) (UniProt O96028); experiment: NSD2 histone methyltransferase inhibitors, primary screen, biochemical, AlphaScreen, single concentration, set 2 (AID 743445); details: NSD2 peptide methylation, 120 min, at 12.5 µM, hits give high values
Sequence (O96028 whole entry, looked up): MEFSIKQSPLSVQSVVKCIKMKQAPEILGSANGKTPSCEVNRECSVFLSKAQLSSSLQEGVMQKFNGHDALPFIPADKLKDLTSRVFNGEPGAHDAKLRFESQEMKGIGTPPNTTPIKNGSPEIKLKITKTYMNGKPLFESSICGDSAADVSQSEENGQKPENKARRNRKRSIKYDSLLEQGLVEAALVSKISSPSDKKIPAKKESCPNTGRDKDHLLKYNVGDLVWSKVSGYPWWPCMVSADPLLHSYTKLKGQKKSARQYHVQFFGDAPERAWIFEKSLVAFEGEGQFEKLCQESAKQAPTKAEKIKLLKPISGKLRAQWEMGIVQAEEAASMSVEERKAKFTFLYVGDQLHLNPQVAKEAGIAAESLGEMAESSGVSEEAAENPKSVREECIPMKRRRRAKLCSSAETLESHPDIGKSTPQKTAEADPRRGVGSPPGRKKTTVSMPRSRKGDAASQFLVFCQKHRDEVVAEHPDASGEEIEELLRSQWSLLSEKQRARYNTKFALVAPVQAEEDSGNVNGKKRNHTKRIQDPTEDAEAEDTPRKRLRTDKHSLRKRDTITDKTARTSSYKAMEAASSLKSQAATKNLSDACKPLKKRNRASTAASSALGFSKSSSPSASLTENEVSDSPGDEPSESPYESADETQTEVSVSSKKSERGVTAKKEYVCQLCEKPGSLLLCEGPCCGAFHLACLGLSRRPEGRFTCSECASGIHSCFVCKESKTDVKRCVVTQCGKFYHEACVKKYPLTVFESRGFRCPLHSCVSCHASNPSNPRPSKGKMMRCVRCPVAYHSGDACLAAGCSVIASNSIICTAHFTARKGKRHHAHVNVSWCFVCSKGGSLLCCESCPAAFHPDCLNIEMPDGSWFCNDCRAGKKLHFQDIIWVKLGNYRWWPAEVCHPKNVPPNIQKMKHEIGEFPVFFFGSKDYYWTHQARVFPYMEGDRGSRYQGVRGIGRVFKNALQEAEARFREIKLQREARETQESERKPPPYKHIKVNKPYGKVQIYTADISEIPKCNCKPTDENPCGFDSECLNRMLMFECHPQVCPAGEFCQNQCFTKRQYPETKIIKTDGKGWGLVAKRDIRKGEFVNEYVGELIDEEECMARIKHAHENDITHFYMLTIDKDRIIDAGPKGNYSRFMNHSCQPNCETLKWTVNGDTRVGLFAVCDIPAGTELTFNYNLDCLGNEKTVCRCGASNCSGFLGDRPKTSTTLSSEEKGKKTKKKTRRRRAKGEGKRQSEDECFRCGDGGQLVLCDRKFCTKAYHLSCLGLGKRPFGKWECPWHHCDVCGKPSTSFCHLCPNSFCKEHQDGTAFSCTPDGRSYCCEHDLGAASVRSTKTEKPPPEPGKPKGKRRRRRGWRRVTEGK

Row | SMILES | inhibition
1 | COc1ccc(S(=O)(=O)NCCCc2ccccc2)cc1 | -2.03% (inactive)
2 | N#Cc1ccc(CSc2nnc(-c3ccccn3)n2-c2ccc(Cl)cc2)cc1 | 3.24% (inactive)
3 | Cc1ccccc1CS(=O)(=O)Cc1ccc(C(=O)Nc2ccc(Cl)cc2)o1 | 1.09% (inactive)
4 | CCN(CC)S(=O)(=O)c1ccc(N2CCOCC2)c(NC(=O)C(C)Oc2ccc(F)cc2)c1 (stereo not given) | -1.83% (inactive)
5 | CN(CC(=O)Nc1ccc(F)cc1)C(=O)c1ccc(-c2ccc(Cl)cc2)o1 | -0.366% (inactive)
6 | COc1ccc([C@H]2OC(=O)C[C@H]2C(=O)N2CCN(c3ccccc3F)CC2)cc1OC | -1.64% (inactive)
7 | O=C(Nc1cc(F)cc(F)c1)OC1CCC12CCC(c1ccccc1)CC2 (stereo not given) | -4.2% (inactive)
8 | CCOc1ccc(C(CC(=O)O)NC(=O)Cc2ccccc2)cc1OC (stereo not given) | 0.638% (inactive)
9 | CSc1ccc(CN2CCC2(C)C(=O)Nc2ccc(C)c(O)c2)cc1 (stereo not given) | -2.34% (inactive)
10 | O=C(CCCCCN1C(=O)C2C3C=CC(C3)C2C1=O)Nc1ccccc1 (stereo not given) | -10.2% (inactive)
11 | Cc1coc2c(O)cc3c(c12)OC1(N2CCCCC2)C(=O)NCCCC31 (stereo not given) | 75.1% (active)
12 | CN(C)C(=O)N1CCN(C(=O)[C@@H](Cc2ccccc2)NC(=O)[C@H]2O[C@@H](n3ccc(N)nc3=O)[C@H](O)[C@@H]2O)CC1 | -3.38% (inactive)
13 | COc1ccc(C(C)NC(=O)C23CC4CC(CC(C4)C2)C3)cc1 (stereo not given) | 0.365% (inactive)
14 | Cc1ccc(C(=O)C2CCN(CC(=O)NCCC(C)C)CC2)cc1 | -1.14% (inactive)
15 | O=C(C1CCN(S(=O)(=O)c2ccccc2)CC1)N1CCN(C2CCCCC2)CC1 | 0.491% (inactive)
16 | COc1ccc(NC(=O)Cn2nnc(C(=O)NCCc3ccc(OC)c(OC)c3)c2N)cc1 | 159% (active)
17 | CC1(C(=O)Nc2cccc3c2CCCC3)CCN1C(=O)CCc1ccc(Cl)cc1Cl (stereo not given) | -2.57% (inactive)
18 | O=C(Nc1ccc(C(=O)O)c(O)c1)c1ccccc1 | -0.136% (inactive)
19 | COCC(C)n1c(SCc2ccc(C(=O)OC)o2)nc2ccccc2c1=O (stereo not given) | -0.047% (inactive)
20 | CC1(C)Cc2c(sc3nnn(Cc4ccc(Cl)cc4Cl)c(=O)c23)CO1 | 8.41% (inactive)

Row | SMILES | inhibition
21 | O=C(NCc1cccs1)C1CCN(S(=O)(=O)c2ccccc2[N+](=O)[O-])CC1 | -1.94% (inactive)
22 | CN(C)c1ccc(/C=N/Nc2cc(N3CCOCC3)nc(N3CCOCC3)n2)cc1 | 4.94% (inactive)
23 | CCOc1ccc(N(CC(=O)Nc2c(C)n(C)n(-c3ccccc3)c2=O)S(=O)(=O)c2ccc(Cl)s2)cc1 | 0.729% (inactive)
24 | NC(Cc1ccc(F)cc1)c1csc(Nc2nncc3ccccc23)n1 (stereo not given) | -3.48% (inactive)
25 | Cc1cccc(OCC(=O)Nc2ccccc2F)c1 | 12.4% (inactive)
26 | O=C(Nc1ccccc1[N+](=O)[O-])C1C(c2ccccc2)=C1c1ccccc1 | -5.32% (inactive)
27 | COC(=O)c1nc(NC(=O)c2ccccc2)n[nH]1 | 64.1% (active)
28 | CCN(CC)CCCNC(=O)c1cc(-c2cccc(Cl)c2)on1 | 63.4% (active)
29 | CC(=O)Nc1cccc(-c2cc3nc(NCc4cccnc4)n(C)c(=O)c3s2)c1 | -4.37% (inactive)
30 | O=S(=O)(c1ccccc1)N1CCC(c2nc3ccccc3o2)CC1 | -2.44% (inactive)
31 | CN(C(=O)CCN1C(=O)/C(=C/c2ccccc2F)SC1=S)C1CCS(=O)(=O)C1 (stereo not given) | -1.43% (inactive)
32 | COc1cc(C(=O)Nn2c(CC(C)C)nc3ccccc3c2=O)cc(OC)c1OC | -1.2% (inactive)
33 | Cc1ccc(Nc2ncnc3c2cnn3C)c(C)c1 | -0.415% (inactive)
34 | COC(=O)c1nc(NC(=O)c2ccc(F)cc2)n[nH]1 | -3.85% (inactive)
35 | CC1(C(=O)Nc2cccc(Oc3ccccc3)c2)CCN1Cc1ccccc1Cl (stereo not given) | -0.732% (inactive)
36 | CCOC(=O)CCCNC(=O)COC(=O)/C=C/c1ccc2c(c1)OCO2 | -2.71% (inactive)
37 | Clc1ccc(-n2c(SC/C=C/c3ccccc3)nnc2-c2ccco2)cc1 | 1.46% (inactive)
38 | Cc1nc2c(OCc3cccc(Cl)c3)cccn2c1N(C)CC1CC1 | 1.55% (inactive)
39 | O=C(O)c1ccccc1N=N/C(=N/Nc1cc(S(=O)(=O)O)ccc1O)c1ccccc1 | 70.7% (active)
40 | O=C(Cn1cc(C(F)(F)F)ccc1=O)Nc1ccc2c(c1)OCCO2 | 58% (active)
